Experimental data as given in PubChem BioAssay AID2098 (Broad Institute, 2009).
Out of some 300,000 compounds screened, about 2,300 (0.77%) were called active. This is one part of a sample in which actives are shown more often than they occur.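 How the source made its calls: active means more than half of replicate wells show activity change below -50%, luminescence cut by over half; inconclusive means some wells, but at most half, below -50%; inactive means no replicate well below -50%.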

Test: HSF1 inhibitors in luciferase reporter cells, primary screen, cell-based, NIH3T3, luminescence (AID 2098);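 further: luciferase reports HSF-1 transcriptional activity via heat shock element; 0% = median of DMSO wells and -100% = zero luminescence signal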
Settings: NIH3T3-HGL HSE-luciferase, MG132-induced, luminescence 8 h; active compounds read low; screened at 7.5 µM (by protocol)

SMILES	activity change, negative = inhibition
COc1cc(Cl)ccc1OCc1cc(C(=O)N(C)CCc2c(C)n[nH]c2C)no1	11.4% (inactive)
COc1ccc(OC)c(S(=O)(=O)N2CCCC(C(=O)N3CCC(C(N)=O)CC3)C2)c1 (stereo not given)	-0.699% (inactive)
O=C(NC1CCCCC1)c1ccc(CNc2c(N3CCOCC3)c(=O)c2=O)cc1	-0.199% (inactive)
COc1ccc(C2=NN(C(=O)CSc3nc(=O)n4ccc(C)cc4n3)C(c3ccc(C)cc3)C2)cc1 (stereo not given)	11.2% (inactive)
COc1ccc(/C=N/NC(=O)c2ccccc2)cc1OS(=O)(=O)c1ccccc1	4.64% (inactive)
COc1ccc(CCNC(=O)Cc2ccc(C)cc2)cc1OC	-5.1% (inactive)
COC(=O)c1nc(NC(=O)c2ccc(C(C)(C)C)cc2)n[nH]1	-75.2% (active)
S=c1[nH]c(-c2cccs2)cn1-c1ccccc1	2.33% (inactive)
CN(/N=C/c1ccccc1)C(=S)c1ccccc1	-0.878% (inactive)
O=C(OCC1OC(Oc2ccc(O)cc2)C(O)C(O)C1O)c1ccccc1 (stereo not given)	-1.79% (inactive)
COC(=O)c1ccc(NS(=O)(=O)c2cc3c4c(c2)C(C)C(=O)N4CCC3)cc1 (stereo not given)	-0.43% (inactive)
Cc1cc(Br)ccc1NC(=O)CN(C)C(=O)CN1C(=O)NC2(CCCC2)C1=O	-4.3% (inactive)
O=C(Cn1c(N2CCN(C/C=C/c3ccccc3)CC2)nc2ccccc21)c1ccccc1	-0.086% (inactive)
COc1ccc(C)cc1NC(=O)CSc1nnc2ccc(-c3ccccn3)nn12	-4.51% (inactive)
COc1cccc(CNC(=O)C(=O)NCCC2CCCCN2S(=O)(=O)c2ccc(C)cc2)c1 (stereo not given)	-3.75% (inactive)
Cc1ccc(OCC(=O)c2cc(C)n(Cc3ccco3)c2C)c([N+](=O)[O-])n1	-39.8% (inactive)
CCCc1cc(=O)[nH]c2nnc(SCC(=O)Nc3nnc(SCC)s3)n12	-2.82% (inactive)
CC12CCC(=O)N1C(C(=O)NCCN1C(=O)S/C(=C\c3ccccc3F)C1=O)CS2 (stereo not given)	-0.188% (inactive)
CCOc1ccc(N(CC(=O)NC2CCCCCC2)S(=O)(=O)c2c(C)[nH]c(=O)[nH]c2=O)cc1	-0.37% (inactive)
Cc1cccc(C(=O)Nc2ccccc2N2CCN(c3ccc(F)cc3)CC2)c1	-1.05% (inactive)
Cc1cccc(C(=O)NCc2nnc(SC(C)C(=O)Nc3nnc(C)s3)n2C)c1 (stereo not given)	-1.96% (inactive)
COc1cc(OC)cc(-c2nnc(SCC(=O)Nc3ccc(C(=O)O)cc3)s2)c1	-5.1% (inactive)
O=C(COc1ccccc1F)Nc1nc(-c2ccccn2)cs1	-13.1% (inactive)

SMILES	activity change, negative = inhibition
COC(=O)C1=C(C)Nc2ncnn2C1c1ccco1 (stereo not given)	0.145% (inactive)
C=CCOc1ccc(/C=C/C(=O)OC(C)C(=O)Nc2ccc(NC(C)=O)cc2)cc1 (stereo not given)	12.2% (inactive)
Oc1ccc(Br)cc1/C=N/Nc1ccccn1	-72.1% (active)
COc1ccc(S(=O)(=O)N2CCCC2CNC(=O)C(=O)NC2CC2)cc1 (stereo not given)	-3.82% (inactive)
CCOC(=O)N1CCN(C(c2cccnc2)c2ccc3cccnc3c2O)CC1 (stereo not given)	26.3% (inactive)
Cc1ccc(C(=O)NN(CCC#N)C2=NS(=O)(=O)c3ccccc32)cc1	-53.5% (active)
CCOc1ccccc1NS(=O)(=O)c1c[nH]c(C(=O)OC)c1	-51.6% (active)
COc1cc(/C=N/NC(=O)c2ccc(N3CCCC3=O)cc2)ccc1O	-2.17% (inactive)
O=C(NNC(=O)c1ccc(-c2ccccc2)cc1)Nc1ccccc1	-2.47% (inactive)
O=C1/C(=C\c2ccc(O)cc2)CCC1CNc1ccc(Cl)cc1 (stereo not given)	-5.88% (inactive)
CCN1C(=O)[C@H]2[C@@H](c3ccc(SC4CCCCC4)c(OC)c3)N[C@@](Cc3ccccc3)(C(=O)OC)[C@H]2C1=O	6.65% (inactive)
COc1ccc(C(=O)NC(=S)N2CCNC(=O)C2CC(=O)OC(C)C)cc1 (stereo not given)	-54.5% (active)
CCCCn1c(N)c(N(CCOC)C(=O)c2cccc(OCc3ccccc3)c2)c(=O)[nH]c1=O	-6.51% (inactive)
Cc1cc(C)c(-c2csc(NC(=O)CCCc3nc4ccccc4c(=O)[nH]3)n2)c(C)c1	-1.35% (inactive)
CCCCn1c(N)c(N(CCOC)C(=O)c2sc3ccccc3c2Cl)c(=O)[nH]c1=O	-1.16% (inactive)
COc1ccc(/C=N/NC(=O)CNC(=O)c2ccc(S(=O)(=O)N3CCCC3)cc2)c(OC)c1	-4.96% (inactive)
COc1ccc(S(=O)(=O)N(C)CC(=O)N2CCCC2)cc1	0.377% (inactive)
Oc1c(C(c2ccccn2)N2CCOCC2)ccc2cccnc12 (stereo not given)	39.3% (inactive)
CCOC(=O)c1cccnc1NC(=O)c1ccncc1	-52.6% (active)
COc1cc2c(cc1O)[C@H](Cc1ccc(Oc3cc(C[C@@H]4NCCc5cc(OC)c(O)cc54)ccc3O)cc1)NCC2	-2.77% (inactive)
CC1CCN(CC(O)COc2ccc(C(=O)c3ccccc3)cc2)CC1 (stereo not given)	-15% (inactive)
COc1cccc(N2CC(NS(=O)(=O)c3ccc(Cl)cc3)CC2=O)c1 (stereo not given)	8.69% (inactive)
CCOc1ccc(N=C2NC(=O)S/C2=C\c2ccc(O)cc2)cc1	8.7% (inactive)

SMILES	activity change, negative = inhibition
CCOC(=O)c1c(C)oc2cc(Sc3ccccc3)c(O)c(O)c12	13.1% (inactive)
COc1ccc(CNC(=O)COC(=O)CCS(=O)(=O)c2ccc(C)cc2)cc1OC	-1.13% (inactive)
Cc1cccc(CS(=O)(=O)c2ncc(Cl)c(C(=O)Nc3ccc(F)cc3)n2)c1	13.2% (inactive)
Brc1ccc(C2=CC(c3ccco3)n3ncnc3N2)cc1 (stereo not given)	-56.9% (active)
O=C(Nc1cccnc1)c1ccc(Cl)c([N+](=O)[O-])c1	-4.95% (inactive)
CCN(CC)c1ccc(NC(=O)c2ccc(=O)[nH]c2)cc1S(=O)(=O)Nc1ccc(OC)cc1	2.04% (inactive)
CC1(c2ccc(Cl)cc2Cl)NC(=O)N(CC(=O)Nc2cccnc2Cl)C1=O (stereo not given)	1.88% (inactive)
Cc1nccn1CC(=O)N/N=C/c1ccc(O)c(O)c1	2.17% (inactive)
COc1ccccc1C(=O)NNC(=O)CCN1C(=O)/C(=C\c2ccccc2)SC1=S	3.5% (inactive)
O=C(NCCS(=O)(=O)NCc1ccc(Cl)cc1)c1ccccc1	2.35% (inactive)
CCCOc1ccc(C(=O)CCC(=O)OC(C)C(=O)Nc2ccc(NC(C)=O)cc2)cc1 (stereo not given)	11.7% (inactive)
O=S(=O)(Nc1ccc(O)c2ccccc12)c1ccc(OC(F)(F)F)cc1	-59.7% (active)
N#CC1=C(N)Oc2[nH]c(=S)[nH]c(=O)c2C12C(=O)Nc1ccccc12 (stereo not given)	-4.51% (inactive)
CCOc1ccc(S(=O)(=O)NCCC(=O)N2CCCCCCC2)cc1	1.97% (inactive)
CC1(OC(=O)CCc2ccccc2)C(=O)C=C2C=C(c3ccc(C#N)cc3)N(CCc3ccccn3)C=C2C1=O (stereo not given)	-80.1% (active)
CCC(=O)c1ccc(OCC(=O)OCC(=O)NC2CCCCCC2)cc1	-9.22% (inactive)
CCOC(=O)/C(=C\c1ccc([N+](=O)[O-])cc1)C(=O)c1cc(C(C)=O)c(Nc2ccccc2)s1	-93.6% (active)
CS(=O)(=O)c1ccc(Cl)c(NC(=O)COC(=O)c2ncc(Cl)c(Cl)c2Cl)c1	0.97% (inactive)
CC1CCCCC1NC(=O)c1cc(=O)[nH]c2ccccc12 (stereo not given)	-3.75% (inactive)
COc1ccc(C(=O)N(Cc2ccccc2)c2ccc(C)cc2)cc1S(=O)(=O)N1CCOCC1	4.46% (inactive)
CSC1=N/C(=C\C=C\c2cccs2)C(=O)S1	-67.1% (active)
COc1ccc(-c2cn(-c3ccc(OC)cc3)c(=S)[nH]2)cc1	9.62% (inactive)
O=C(CSc1ncccn1)NCCc1ccccc1	-68.6% (active)

SMILES	activity change, negative = inhibition
C=C1CCN([C@@H](Cc2ccccc2)C(=O)N2CCOCC2)S(=O)(=O)c2ccccc21	-0.215% (inactive)
COc1ccc(/C=C2\SC(=N)N(c3ccc(F)cc3)C2=O)cc1	-0.809% (inactive)
CN(Cc1c(F)cccc1Cl)C(=O)CNC(=O)c1ccc2c(c1)OCO2	2.65% (inactive)
CCOc1cccc(-n2nnnc2-c2ccc(OC)cc2)c1	-2.61% (inactive)
COc1cc(C(=O)N(C)Cc2cccc(OC)c2OC)ccc1OCC(=O)Nc1cccc(C(F)(F)F)c1	-3.36% (inactive)
CCN(Cc1cc2cc(C)ccc2[nH]c1=O)S(=O)(=O)c1ccccc1	-3.14% (inactive)
Cc1nc2ccccc2c(=O)n1NC(=O)c1ccc(Cl)c([N+](=O)[O-])c1	1.5% (inactive)
COc1cc(OC)c(C(=O)NC2CCCCCC2)cc1OC	2.19% (inactive)
C[C@@H]1O[C@@H](OC[C@H]2O[C@@H](Oc3c(-c4ccc(O)cc4)oc4cc(O)cc(O)c4c3=O)[C@H](O)[C@@H](O)[C@@H]2O)[C@H](O)[C@H](O)[C@H]1O	2.53% (inactive)
O=C(c1ccc(Cl)cc1)c1ccc(OCC(O)CN2CCCCC2)cc1 (stereo not given)	-7.88% (inactive)
COc1ccc(C(=O)c2c3ccc([N+](=O)[O-])cc3[n+]([O-])n2CCCN)cc1	13.3% (inactive)
Cc1cc(C(=O)COC(=O)CNC(=O)c2ccc(F)cc2)c(C)n1Cc1ccco1	-53.9% (active)
Oc1ccc(/C=N/Nc2ccc(C(F)(F)F)cn2)cc1O	-78.4% (active)
CSc1nsc(NC(=O)Nc2ccccc2)n1	4.05% (inactive)
COc1ccc(C(=O)NNC(=O)c2cnccn2)cc1[N+](=O)[O-]	-85.3% (active)
CCN1CCN(C(=O)/C=C\C(=O)O)CC1	-4.12% (inactive)
Cn1c(=N)n(CC(O)c2ccccc2)c2ccccc21 (stereo not given)	-64.8% (active)
CCN(CCCNC(=O)CCn1c(=O)[nH]c2ccsc2c1=O)c1ccccc1	-61.9% (active)
Cc1ccc(N2CC(C(=O)N3CCC4(CC3)CC(=O)c3ccccc3O4)CC2=O)cc1C (stereo not given)	-2.92% (inactive)
CC(Oc1ccc(F)cc1)C(=O)Nc1cc(S(=O)(=O)N2CCOCC2)ccc1N1CCN(C)CC1 (stereo not given)	-4.5% (inactive)
O=C(Nc1cccc2c1CCCC2)c1ccc(F)cc1	-2.27% (inactive)
